# KCNH2 3.1 block: blocks the human KCNH2 3.1 channel isoform | U2OS KCNH2 3.1, thallium flux FluxOr; active compounds read low | activity change, % (tested at about 1.8 µM) | 340,000 compounds, 0.95% hits | AID 720553;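 active means maximum activity change below -70%; inconclusive means maximum activity change from -70% to -50%; inactive means maximum activity change above -50%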;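 further: thallium influx rate constant from kinetic fluorescence after stimulation buffer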
#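 Measured as rate of thallium-driven FluxOr signal in transduced U2OS cells carrying the 3.1 channel, read kinetically for 2 min upon stimulation; values are rate constants scaled to DMSO control wells.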
# Giardia kill: kills Giardia lamblia; Giardia lamblia trophozoite viability; activity change, % at 7.66 µM, hits read low; 340,000 compounds, 0.15% hits; AID 540267; in the data active means activity change below about -80%; inconclusive means between about -30% and that limit;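 further: parasites exposed to compound for two days anaerobically before the ATP read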
#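 Media and compound were dispensed first, then trophozoites at 100 cells/well; plates sat 48 hrs at 37 deg C without oxygen before ATP luminescence reagent was added and read after 15-30 min at room temperature.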
# USP1-UAF1 inh: blocks the human USP1/UAF1 deubiquitinase complex | recombinant USP1/UAF1, Ub-Rhodamine cleavage fluorescence | Potency, µM (highest dose often 57.1 µM), for inactives: top-dose activity change, negative = inhibition, most hits filed as inhibitors | 390,000 compounds, 0.23% hits | AID 743255; active means well fitted inhibition curve with a large enough effect; inconclusive means small, poorly fitted or top-dose-only effect; inactive means no such curve, though single readings can be large or run the other way; further: potency means the concentration at half of the fitted maximal effect; nearly all actives have a fitted effect of over 60% in size
# Target sequence (O94782 whole entry, looked up): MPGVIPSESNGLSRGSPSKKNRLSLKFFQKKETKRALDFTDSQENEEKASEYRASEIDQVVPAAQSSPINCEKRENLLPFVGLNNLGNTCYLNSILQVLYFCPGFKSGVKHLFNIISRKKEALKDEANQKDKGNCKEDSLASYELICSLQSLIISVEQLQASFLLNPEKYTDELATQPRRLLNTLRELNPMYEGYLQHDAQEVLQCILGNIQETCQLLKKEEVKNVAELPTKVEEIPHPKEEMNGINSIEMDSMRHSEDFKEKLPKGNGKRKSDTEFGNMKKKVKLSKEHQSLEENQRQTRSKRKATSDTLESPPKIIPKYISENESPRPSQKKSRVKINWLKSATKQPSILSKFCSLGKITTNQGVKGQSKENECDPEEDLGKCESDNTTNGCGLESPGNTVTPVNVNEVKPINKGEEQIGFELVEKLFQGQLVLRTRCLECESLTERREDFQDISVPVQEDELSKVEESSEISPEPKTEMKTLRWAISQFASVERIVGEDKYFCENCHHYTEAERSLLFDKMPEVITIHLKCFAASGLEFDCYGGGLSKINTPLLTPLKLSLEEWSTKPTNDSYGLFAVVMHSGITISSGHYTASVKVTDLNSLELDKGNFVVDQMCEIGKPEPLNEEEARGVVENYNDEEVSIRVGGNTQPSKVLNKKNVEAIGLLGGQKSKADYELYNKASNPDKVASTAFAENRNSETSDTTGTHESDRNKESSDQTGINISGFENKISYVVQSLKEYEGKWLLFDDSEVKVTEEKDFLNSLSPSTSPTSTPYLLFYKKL
#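 USP1/UAF1 complex (1 nM) preincubated 15 min at room temperature with compound, then Ub-Rho substrate (150 nM final) added. Kinetic fluorescence at 480/540 nm over 6 reads at 60 s intervals; 50 mM HEPES pH 7.8, 0.5 mM EDTA, 0.1 mg/ml BSA, 1 mM TCEP, 0.01% Tween-20.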
# FBPA coupling cs: counter-screen for Giardia aldolase inhibitors: coupling enzyme system | AID 2472 | 290,000 compounds, 0.67% hits | coupling enzyme system counterscreen, AmpLite Red fluorescence | activity change, negative = inhibition, % at 58.2 µM, hits read low; in the data active means activity change below about -30%
#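 Counterscreen of the coupled detection system alone, without aldolase: glyceraldehyde-3-phosphate coupling enzymes plus AmpLite Red readout. Compounds at 57.5 uM final, 10 min RT preincubation, 20 min RT reaction, fluorescence 525/598 nm.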
# hERG WT inh: inhibitors of human wildtype KCNH2 potassium channel; 340,000 compounds, 0.37% hits; Q12809; U2OS, BacMam KCNH2, thallium flux FluxOr; active compounds read low; activity change, % at 1.84 µM;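 active means maximum activity change below -70%; inconclusive means maximum activity change between -70% and -50%; inactive means maximum activity change above -50%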
#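 U2OS cells were transduced with wild-type KCNH2 virus (2.03 x 10^8 / mL) for 4 h at room temperature, then cultured overnight at 37 C. Thallium flux was read with FluxOr dye. Rate constants were normalized to DMSO controls.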
# * marks the source's active call; other numbers are inactive results; u = inconclusive; x = not tested or not shown. Shown are actives, neighbours in structure and some others; about 1.7% of the full set was active somewhere. On the % scale 0 is the no-effect control and ±100 the full control effect.
SMILES,KCNH2 3.1 block,Giardia kill,USP1-UAF1 inh,FBPA coupling cs,hERG WT inh
Fc1ccc(NC(=S)Nc2cccc3cnccc23)cc1,-11.9,6.6,-20.8%,-50.6*,-5.9
COc1ccccc1CNC(=O)C1CCCN(c2nn3cc(-c4ccc(F)cc4)nc3s2)C1 (configuration not stated),x,x,-0.7%,x,x
COc1ccc(-c2cccc(NC(=O)c3ccco3)c2)nn1,18.6,-25.8,-9.7%,x,-12.4
COc1ccc(C)cc1NC(=O)CCn1nc(C)cc1C,x,x,-5.4%,x,x
Cc1c(C(=O)N2CCCC2)oc2c1-c1[nH]ncc1CC2,4.4,1.6,-14.7%,-49.3*,-7.6
COc1ccc(CCc2c[nH]c(=O)c3cncnc23)cc1OC,x,-1.5,x,x,x
COc1ccc(Cl)cc1NC(=O)C(C)N1Cc2ccccc2C1=O (configuration not stated),x,x,-10.7%,x,x
CC(OC(=O)C1CC1)C(=O)Nc1cccc(S(=O)(=O)N2CCOCC2)c1 (configuration not stated),-133.7*,11.5,-11.5%,x,12.3
CCCNC(=O)COC(=O)/C=C/c1cccc(F)c1,-1.1,-13.0,-18.7%,0.7,-9.6
Cc1ccc(-c2nn3c(C)nnc3s2)cc1N,11.6,0.7,-13.0%,-3.8,-289.5*
Nc1cc(=O)n(Cc2ccccc2)c(=O)n1-c1ccc(Cl)cc1,2.5,-5.0,-8.8%,-2.2,-1.4
OCC1(CCOc2ccccc2)CCN(Cc2ccccc2OC(F)F)CC1,-99.0*,6.4,-22.4%,2.3,4.7
Cc1ccc(S(=O)(=O)NCC(=O)OC2CCOC2=O)cc1 (configuration not stated),-94.9*,4.5,-20.4%,1.6,-125.8*
COc1ccc(-c2nnc3n2N=C(c2ccc(OC)c(OC)c2)CS3)cc1,x,x,x,-0.6,x
O=C(CSc1cn(CC(=O)N2CCCCC2)c2ccccc12)NCc1ccccc1,x,x,8.5%,x,x
CC(C)C[C@H](NC(=O)[C@H](CO)NC(=O)CNC(=O)[C@H](CCCCN)NC(=O)[C@H](CCCN=C(N)N)NC(=O)[C@H](C)NC(=O)[C@H](Cc1ccccc1)NC(=O)[C@@H](N)CCCN=C(N)N)C(=O)N[C@@H](CCCN=C(N)N)C(=O)N[C@@H](CCC(N)=O)C(=O)N[C@@H](CCCCN)C(=O)N[C@@H](CC(N)=O)C(=O)N[C@H](C(=O)O)C(C)C,x,x,x,1.6,x
O=C(c1ccc2c(c1)N(Cc1ccccc1F)C(=O)c1ccccc1S2)N1CCOCC1,-4.9,0.2,-23.6%,-41.9*,-2.4
Clc1cccc(-c2nnc(SC/C=C/c3ccccc3)n2Cc2ccco2)c1,-97.7*,-16.4,-25.4%,-0.9,-16.8
Cc1cc2c(n1-c1ccc(C(=O)NCC(C)c3ccccc3)cc1)CCCC2 (configuration not stated),x,x,-5.1%,x,x
CCOc1ccc(/C=C2\SC(=S)N(N3C(=O)C4CC4C3=O)C2=O)cc1 (configuration not stated),-99.0*,-13.2,-16.8%,-0.7,-5.7
CCc1ccc2[nH]c(=O)c(CN(Cc3ccccc3)Cc3nnnn3C(C)(C)C)cc2c1,x,26.0,x,x,x
COC(=O)c1ccc(Cl)cc1NC(=O)NC(C)c1c(-n2cccc2)sc(C)c1C (configuration not stated),x,x,-27.8%,x,x
COc1ccc(CNCCc2ccc(Cl)cc2)cc1OCc1ccccc1,-70.8*,4.6,-8.9%,0.3,-2.2
CCCN1CNc2c(c(=O)[nH]c(=S)n2CCc2ccccc2C)C1,x,15.8,x,x,x
COC1=C(c2ccccc2)C(=O)c2ccccc2C1=O,-3.4,37.4,14.1µM*,-32.7*,7.6
SMILES,KCNH2 3.1 block,Giardia kill,USP1-UAF1 inh,FBPA coupling cs,hERG WT inh
O=C(NCCCn1ccnc1)Nc1ccc(Cl)cc1,-71.2*,-13.2,-10.2%,x,1.9
N#C/C(=C\c1coc2ccc(O)cc2c1=O)C(=O)Nc1nc2ccccc2s1,3.5,-2.0,25.1µM*,5.5,13.7
CC1(C)Cc2ccccc2C2=NNC(=O)C2=N1,5.3,13.1,u,-56.8*,6.6
Cc1cc(C)n2c(Nc3ccc(C(C)C)cc3)c(-c3ccsc3)nc2n1,x,x,-13.6%,x,x
O=C(Nc1ccnn1C1CCN(Cc2ccccc2)CC1)c1ccccc1Cl,-89.6*,28.6,-2.7%,x,-26.4
COCCCNCCC(CCC(C)C)c1ccc2c(c1)OCO2 (configuration not stated),u,-13.8,-12.5%,2.3,u
c1ccc(-c2ccccc2OCCOCCN2CCOCC2)cc1,3.9,-2.8,-15.1%,-50.9*,-3.0
COc1ccc(OC)c(Nc2cc3ccccc3c(=O)[nH]2)c1,41.1,15.8,5.01µM*,x,2.2
Oc1c(Br)cc(Br)cc1CNc1ccc(F)cc1,5.4,-1.5,-32.1%,-33.1*,12.3
O=C(O)CN1C2=NCCCN2c2ccccc21,9.3,-1.1,-5.5%,-0.2,3.1
COc1ccc(OC)c(/C=c2\sc3nc(-c4cccs4)nn3c2=O)c1,15.8,-18.4,31.6µM*,2.6,1.4
CCOc1ccc(CN2CCN(C/C=C/c3ccc(OC)cc3)CC2CCO)cc1 (configuration not stated),-88.3*,2.5,-2.8%,1.2,-15.3
CCc1nnc(SCc2nc(-c3ccc(OC)cc3)oc2C)c2cc3sccc3n12,x,x,-8.3%,x,x
CC(C)[C@@H](CC(=O)N[C@@H]1CCNC[C@H]1C(=O)N[C@H](CC(=O)N[C@@H](CCC(=O)O)CC(=O)O)Cc1ccccc1)NC(=O)C[C@H](Cc1ccccc1)NC(=O)[C@@H]1CNCC[C@H]1N,x,x,x,-2.6,x
C=C(C)C1CC=C(C)/C(=N/NC(=O)c2ccc(NC(=O)CCC)cc2)C1 (configuration not stated),-86.7*,-11.7,-3.2%,2.1,4.1
CC(NC(=O)c1ccc([N+](=O)[O-])o1)C12CC3CC(CC(C3)C1)C2 (configuration not stated),-7.4,-86.5*,u,-2.7,-14.0
NCCCN(Cc1ccc(Cl)c(Cl)c1)c1ccccn1,x,3.7,x,x,x
O=C(c1ccco1)[C@@H]1[C@@H]2C(=O)N(c3ccccc3)C(=O)[C@@H]2C2c3ccccc3C=CN21 (some centres not stated),3.8,20.6,10µM*,-47.3*,4.1
Cc1cccc(N(CC(=O)NCc2ccccc2)S(C)(=O)=O)c1C,x,x,-6.9%,x,x
CCCCCCCCCOC(=O)CNc1nc(C#N)nc(NCC(=O)OCCCCCCCCC)n1,x,-0.8,x,x,x
Cc1ccc2[nH]c(=O)c(CN(Cc3cccs3)S(=O)(=O)c3ccc4c(c3)OCCO4)cc2c1,-120.2*,-3.3,-2.8%,3.2,3.0
CC(C)(C)CC(C)(C)NC(=S)Nc1ccc2nc(-c3ccccn3)c(-c3ccccn3)nc2c1,-11.8,2.6,-19.8%,-55.6*,4.2
Cc1cc(OCC(=O)OCC(=O)N(Cc2ccccc2)C(C)(C)C)ccc1Cl,-9.0,x,-23.2%,x,4.4

# Assay outcomes as filed in PubChem BioAssay.
